Experimental data reported in the supplement of paper PMC10849652.
Of roughly 7,900 targets only a part is listed; those with a hit were picked by preference. About 0.6% of all pairs of compound and target were hits.

Assays:
Assay in all cases: log2 fold change, soluble protein after heating vs DMSO (PISA); higher = thermal stabilisation; K562 cells, 10 uM, 30 min; active = over 0.2 and 3.5 SD of the protein, either way, in both replicates (recomputed)
[1] = compound: CS(=O)(=O)c1ccc(-c2cnc(N)c(C(=O)Nc3ccccc3)n2)cc1
Summary of the method: (§1)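 For each measurement, 10 μM compound was applied for 30 min to K562 cells at 2×10^6 cells/mL. Aliquots were heated for 3 min across 48°C-58°C, pooled, and extracted in PBS with 0.5% NP-40 at 4°C; the supernatant after 21,000xg for 90 min was soluble protein. This was quantified by TMTpro 16plex LC-MS/MS with channel sums equalised, and thermal stability was reported relative to control samples from duplicates, on a log2 fold-change scale.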

[2] = compound: C[C@@H](Oc1cc(-c2cnn(C3CCNCC3)c2)cnc1N)c1c(Cl)ccc(F)c1Cl [crizotinib]
Summary of the method: as §1

[3] = compound: C[C@@H]1COCCN1C2=NC(=NC(=C2)C3(CC3)S(=O)(=O)C)C4=C5C=CNC5=CC=C4
Summary of the method: as §1

[4] = compound: C[C@H](C1=CC=C(C=C1)C(=O)NC2=C3C=CNC3=NC=C2)N
Summary of the method: as §1

[5] = compound: C[C@H](Nc1ncnc2nc[nH]c12)c1cc2cccc(Cl)c2c(=O)n1-c1ccccc1 [duvelisib]
Summary of the method: as §1

[6] = compound: Cc1cc(Nc2cc(CN3CCOCC3)c3nc(C)c(Cc4ccc(Cl)cc4F)n3n2)n[nH]1 [gandotinib]
Summary of the method: as §1

[7] = compound: Cc1cc(Nc2cc(N3CCN(C)CC3)nc(Sc3ccc(NC(=O)C4CC4)cc3)n2)n[nH]1 [tozasertib]
Summary of the method: as §1

[8] = compound: Cc1cc(SCc2sc(-c3ccc(C(F)(F)F)cc3)nc2C)ccc1OCC(=O)O
Summary of the method: as §1

[9] = compound: Cc1ccc(-n2nc(C(C)(C)C)cc2NC(=O)Nc2ccc(OCCN3CCOCC3)c3ccccc23)cc1 [doramapimod]
Summary of the method: as §1

[10] = compound: Cc1ccc(C(=O)N(CCCN)[C@@H](c2nc3cc(Cl)ccc3c(=O)n2Cc2ccccc2)C(C)C)cc1 [ispinesib]
Summary of the method: as §1

[11] = compound: Cc1ccc(NC(=O)c2ccc(CN3CC[C@H](N(C)C)C3)c(C(F)(F)F)c2)cc1Nc1nccc(-c2cncnc2)n1 [bafetinib]
Summary of the method: as §1

[12] = compound: Cc1cccc(CC(=O)N2CCc3c2ccc(-c2cn(C)c4ncnc(N)c24)c3F)n1
Summary of the method: as §1

[13] = compound: Cc1cn(-c2cc(NC(=O)c3ccc(C)c(Nc4nccc(-c5cccnc5)n4)c3)cc(C(F)(F)F)c2)cn1 [nilotinib]
Summary of the method: as §1

[14] = compound: Cc1nc(Nc2n[nH]c3c2CN(C(=O)N[C@H](CN(C)C)c2ccccc2)C3(C)C)c2sccc2n1
Summary of the method: as §1

[15] = compound: Cc1nc(Nc2ncc(C(=O)Nc3c(C)cccc3Cl)s2)cc(N2CCN(CCO)CC2)n1 [dasatinib]
Summary of the method: as §1

[16] = compound: Cc1ncc(-c2ccnc(Nc3ccc(S(C)(=O)=O)cc3)n2)n1C(C)C
Summary of the method: as §1

[17] = compound: Cn1cc(-c2ccc3c(c2)CCN3C(=O)Cc2cccc(C(F)(F)F)c2)c2c(N)ncnc21
Summary of the method: as §1

[18] = compound: Cn1cc(-c2ccc3nnc(C(F)(F)c4ccc5ncccc5c4)n3n2)cn1
Summary of the method: as §1

[19] = compound: Cn1cncc1[C@@](N)(c1ccc(Cl)cc1)c1ccc2c(c1)c(-c1cccc(Cl)c1)cc(=O)n2C [tipifarnib]
Summary of the method: as §1

[20] = compound: FC(F)(F)c1ccc(/C=C/c2nc(COc3ccc(CCCCn4ccnn4)cc3)co2)cc1 [mubritinib]
Summary of the method: as §1

Measured: log2 fold change

PXK (UniProt Q7Z7A4)
Sequence of UniProt Q7Z7A4 (Q7Z7A4 whole entry, looked up): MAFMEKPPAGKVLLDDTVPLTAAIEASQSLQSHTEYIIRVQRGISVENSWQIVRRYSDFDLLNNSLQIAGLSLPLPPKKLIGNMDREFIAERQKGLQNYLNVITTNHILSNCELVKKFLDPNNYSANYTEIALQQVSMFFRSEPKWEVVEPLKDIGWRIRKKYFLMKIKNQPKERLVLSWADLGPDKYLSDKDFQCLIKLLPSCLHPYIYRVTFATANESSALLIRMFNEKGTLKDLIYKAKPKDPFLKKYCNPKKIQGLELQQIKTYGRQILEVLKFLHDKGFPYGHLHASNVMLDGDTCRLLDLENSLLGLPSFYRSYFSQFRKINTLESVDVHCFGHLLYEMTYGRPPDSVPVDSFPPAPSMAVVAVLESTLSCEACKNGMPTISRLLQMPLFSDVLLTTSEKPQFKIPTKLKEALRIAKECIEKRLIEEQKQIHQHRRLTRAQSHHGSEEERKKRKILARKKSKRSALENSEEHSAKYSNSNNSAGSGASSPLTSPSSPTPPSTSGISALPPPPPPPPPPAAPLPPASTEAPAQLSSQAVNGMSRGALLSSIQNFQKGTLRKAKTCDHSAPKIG
inactive: [1] -0.06 | [2] -0.139 | [3] 0.032 | [4] -0.026 | [5] -0.023 | [6] -0.042 | [7] -0.024 | [8] 0.011 | [9] -0.025 | [10] -0.203 | [11] -0.01 | [12] 0.086 | [13] -0.026 | [14] 0.025 | [15] 0.226 | [16] 0.012 | [17] 0.029 | [18] -0.106 | [19] -0.001 | [20] 0.098

PRKCG (UniProt P05129)
inactive: [1] 0.078 | [2] -0.005 | [3] 0.188 | [4] 0.028 | [5] 0.244 | [6] -0.149 | [7] -0.04 | [8] 0.11 | [9] -0.029 | [10] 0 | [11] -0.012 | [12] 0.067 | [13] 0.019 | [14] -0.385 | [15] 0.022 | [16] 0.018 | [17] 0.015 | [18] -0.132 | [19] -0.095 | [20] 0.047

PDCD4 (UniProt Q53EL6)
Sequence of UniProt Q53EL6 (Q53EL6 whole entry, looked up): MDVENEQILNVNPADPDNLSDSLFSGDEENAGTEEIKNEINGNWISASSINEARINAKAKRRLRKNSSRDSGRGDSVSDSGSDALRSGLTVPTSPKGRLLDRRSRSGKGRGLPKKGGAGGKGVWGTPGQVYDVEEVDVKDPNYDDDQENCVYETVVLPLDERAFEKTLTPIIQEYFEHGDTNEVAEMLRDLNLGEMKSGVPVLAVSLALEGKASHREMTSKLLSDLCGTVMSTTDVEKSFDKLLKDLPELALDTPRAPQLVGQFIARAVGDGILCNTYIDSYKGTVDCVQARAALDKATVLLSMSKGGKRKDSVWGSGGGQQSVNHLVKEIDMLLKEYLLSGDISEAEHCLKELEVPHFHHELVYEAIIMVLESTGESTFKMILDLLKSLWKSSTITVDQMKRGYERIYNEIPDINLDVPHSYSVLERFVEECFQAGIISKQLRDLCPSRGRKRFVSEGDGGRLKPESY
inactive: [1] 0.096 | [2] 0.09 | [3] 0.303 | [4] 0.007 | [5] 0.133 | [6] -0.141 | [7] 0.126 | [8] 0.066 | [9] -0.047 | [10] 0.039 | [11] 0.065 | [12] -0.014 | [13] 0.017 | [14] 0.025 | [15] -0.144 | [16] 0.144 | [17] 0.022 | [18] 0.077 | [19] -0.172 | [20] 0.104

POLR2K (UniProt P53803)
inactive: [1] 0.029 | [2] 0.18 | [3] 0.074 | [4] 0.098 | [5] 0.154 | [6] -0.011 | [7] -0.065 | [8] 0.001 | [9] -0.059 | [10] 0.029 | [11] -0.052 | [12] -0.057 | [13] -0.021 | [14] 0.029 | [15] 0.081 | [16] 0.089 | [17] 0.006 | [18] 0.019 | [19] -0.036 | [20] -0.008

PIGG (UniProt Q5H8A4)
Sequence of UniProt Q5H8A4 (Q5H8A4 whole entry, looked up): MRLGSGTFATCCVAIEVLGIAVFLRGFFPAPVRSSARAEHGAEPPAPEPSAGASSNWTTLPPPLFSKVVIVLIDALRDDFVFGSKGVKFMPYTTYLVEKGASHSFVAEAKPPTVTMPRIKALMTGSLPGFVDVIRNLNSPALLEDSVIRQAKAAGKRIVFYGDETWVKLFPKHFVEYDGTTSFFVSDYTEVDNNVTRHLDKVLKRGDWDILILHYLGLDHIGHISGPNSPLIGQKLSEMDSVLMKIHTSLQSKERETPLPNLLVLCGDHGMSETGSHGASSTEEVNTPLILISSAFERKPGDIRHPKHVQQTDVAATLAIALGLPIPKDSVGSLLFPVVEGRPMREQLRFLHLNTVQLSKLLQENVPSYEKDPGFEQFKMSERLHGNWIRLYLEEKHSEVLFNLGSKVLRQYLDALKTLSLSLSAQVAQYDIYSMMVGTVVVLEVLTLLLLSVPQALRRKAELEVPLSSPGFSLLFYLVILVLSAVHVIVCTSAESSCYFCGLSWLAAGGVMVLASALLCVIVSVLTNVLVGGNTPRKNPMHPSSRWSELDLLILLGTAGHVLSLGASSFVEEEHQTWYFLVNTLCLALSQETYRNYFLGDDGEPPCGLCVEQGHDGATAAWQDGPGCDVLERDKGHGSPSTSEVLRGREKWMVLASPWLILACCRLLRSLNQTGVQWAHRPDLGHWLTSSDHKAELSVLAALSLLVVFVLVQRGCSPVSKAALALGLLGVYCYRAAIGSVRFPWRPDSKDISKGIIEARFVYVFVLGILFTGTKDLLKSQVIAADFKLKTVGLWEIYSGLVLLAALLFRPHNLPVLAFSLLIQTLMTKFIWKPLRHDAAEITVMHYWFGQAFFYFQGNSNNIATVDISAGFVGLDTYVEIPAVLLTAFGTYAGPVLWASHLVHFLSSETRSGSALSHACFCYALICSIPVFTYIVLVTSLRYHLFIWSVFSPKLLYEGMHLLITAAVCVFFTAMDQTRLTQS
inactive: [1] 0.062 | [2] -0.053 | [3] 0.01 | [4] -0.041 | [5] 0.046 | [6] -0.035 | [7] -0.013 | [8] 0.011 | [9] 0.098 | [10] -0.02 | [11] -0.034 | [12] 0.047 | [13] 0.083 | [14] 0.007 | [15] -0.013 | [16] -0.022 | [17] 0.004 | [18] -0.044 | [19] 0.012 | [20] 0.038

PTRHD1 (UniProt Q6GMV3)
Sequence of UniProt Q6GMV3 (Q6GMV3 whole entry, looked up): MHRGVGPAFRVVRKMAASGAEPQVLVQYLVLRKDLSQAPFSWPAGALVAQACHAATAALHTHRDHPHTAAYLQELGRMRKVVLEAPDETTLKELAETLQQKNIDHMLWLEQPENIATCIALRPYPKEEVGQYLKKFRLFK
inactive: [1] 0.003 | [2] 0.006 | [3] 0.184 | [4] -0.097 | [5] 0.18 | [6] 0.08 | [7] 0.037 | [8] 0.022 | [9] -0.036 | [10] 0.225 | [11] -0.067 | [12] 0.024 | [13] 0.08 | [14] -0.032 | [15] -0.007 | [16] -0.061 | [17] 0.111 | [19] 0.028 | [20] 0.043
active: [18] 0.332

PIK3CB (UniProt P42338)
Sequence of UniProt P42338 (P42338 whole entry, looked up): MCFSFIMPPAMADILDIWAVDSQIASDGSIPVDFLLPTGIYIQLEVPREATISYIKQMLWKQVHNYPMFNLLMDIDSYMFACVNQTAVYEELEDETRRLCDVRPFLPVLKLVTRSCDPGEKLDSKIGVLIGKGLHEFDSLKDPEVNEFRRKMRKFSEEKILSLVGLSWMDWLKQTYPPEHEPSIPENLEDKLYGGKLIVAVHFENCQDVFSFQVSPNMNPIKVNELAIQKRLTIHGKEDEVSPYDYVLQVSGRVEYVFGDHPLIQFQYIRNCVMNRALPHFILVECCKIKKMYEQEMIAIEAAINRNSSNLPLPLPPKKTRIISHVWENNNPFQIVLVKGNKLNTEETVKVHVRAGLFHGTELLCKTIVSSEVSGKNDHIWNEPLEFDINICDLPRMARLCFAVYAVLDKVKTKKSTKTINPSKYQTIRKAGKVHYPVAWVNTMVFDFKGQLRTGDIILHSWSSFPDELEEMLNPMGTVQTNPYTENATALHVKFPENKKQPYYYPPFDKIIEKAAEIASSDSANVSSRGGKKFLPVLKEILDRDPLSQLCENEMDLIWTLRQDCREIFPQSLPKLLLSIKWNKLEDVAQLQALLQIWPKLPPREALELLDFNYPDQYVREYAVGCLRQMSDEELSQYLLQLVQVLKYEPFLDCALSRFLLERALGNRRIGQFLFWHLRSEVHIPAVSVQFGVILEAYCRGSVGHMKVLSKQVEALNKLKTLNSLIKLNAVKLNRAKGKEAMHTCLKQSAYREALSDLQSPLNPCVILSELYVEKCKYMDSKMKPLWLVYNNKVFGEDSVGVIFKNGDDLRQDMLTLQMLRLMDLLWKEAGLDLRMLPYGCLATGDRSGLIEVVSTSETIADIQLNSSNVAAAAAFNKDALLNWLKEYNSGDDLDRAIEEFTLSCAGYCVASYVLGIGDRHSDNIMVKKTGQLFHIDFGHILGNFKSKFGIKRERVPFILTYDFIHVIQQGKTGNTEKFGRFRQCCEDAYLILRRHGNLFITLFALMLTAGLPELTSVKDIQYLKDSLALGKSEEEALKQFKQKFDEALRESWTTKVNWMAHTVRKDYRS
inactive: [1] 0.043 | [2] -0.077 | [3] 0.064 | [4] 0.034 | [6] -0.041 | [7] -0.075 | [8] 0.06 | [9] 0 | [10] -0.057 | [11] -0.075 | [12] 0.028 | [13] -0.084 | [14] -0.056 | [15] -0.209 | [16] 0.034 | [17] -0.002 | [18] 0.049 | [19] -0.105 | [20] 0.037
active: [5] 0.318

PTPN12 (UniProt Q05209)
inactive: [1] 0.031 | [2] -0.018 | [3] -0.04 | [4] 0.069 | [5] -0.022 | [6] -0.088 | [7] 0.089 | [8] 0.053 | [9] -0.004 | [10] -0.011 | [11] -0.052 | [12] 0.008 | [13] -0.022 | [14] -0.122 | [15] -0.059 | [16] 0.074 | [17] -0.116 | [18] -0.086 | [19] -0.081 | [20] 0.021

PFDN1 (UniProt O60925)
Sequence of UniProt O60925 (O60925 whole entry, looked up): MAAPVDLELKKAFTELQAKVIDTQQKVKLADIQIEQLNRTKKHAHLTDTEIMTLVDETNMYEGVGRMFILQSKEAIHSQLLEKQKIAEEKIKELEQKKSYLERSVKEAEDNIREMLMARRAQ
inactive: [1] 0.018 | [2] 0.069 | [3] 0.264 | [4] -0.115 | [5] 0.175 | [6] 0.029 | [7] 0.072 | [8] 0.081 | [9] 0.018 | [10] 0.277 | [11] 0.038 | [12] -0.041 | [13] 0.012 | [14] 0.026 | [15] 0.076 | [16] -0.023 | [17] 0.153 | [18] 0.328 | [19] -0.061 | [20] 0.039

PPP1R12A (UniProt O14974)
inactive: [1] -0.054 | [2] -0.351 | [3] -0.039 | [5] 0.065 | [6] 0.021 | [7] 0.011 | [8] 0.029 | [9] -0.054 | [10] -0.1 | [11] -0.041 | [12] -0.02 | [13] -0.027 | [14] -0.302 | [15] -0.108 | [16] -0.118 | [17] -0.002 | [18] 0.02 | [19] -0.023 | [20] 0.07
active: [4] -0.885

PHF5A (UniProt Q7RTV0)
Sequence of UniProt Q7RTV0 (Q7RTV0 whole entry, looked up): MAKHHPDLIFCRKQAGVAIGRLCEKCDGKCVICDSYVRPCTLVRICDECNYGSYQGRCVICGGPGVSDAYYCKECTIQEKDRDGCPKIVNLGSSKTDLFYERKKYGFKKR
inactive: [1] 0.013 | [2] 0.074 | [3] -0.061 | [4] -0.072 | [5] 0 | [6] -0.009 | [7] 0.043 | [8] -0.031 | [9] -0.093 | [10] 0.094 | [11] -0.097 | [12] -0.047 | [13] -0.018 | [14] 0.012 | [15] 0.102 | [16] 0.086 | [17] -0.031 | [18] 0.03 | [19] 0.031 | [20] -0.025

PGK2 (UniProt P07205)
inactive: [1] 0.016 | [2] 0.029 | [3] 0.075 | [4] -0.002 | [5] 0.062 | [6] 0.078 | [7] -0.033 | [8] -0.093 | [9] -0.109 | [10] 0.024 | [11] 0.009 | [12] -0.036 | [13] 0.066 | [14] 0.096 | [15] 0.11 | [16] -0.013 | [17] -0.137 | [18] -0.029 | [19] -0.006 | [20] -0.092

PPP1R35 (UniProt Q8TAP8)
inactive: [1] -0.025 | [2] -0.036 | [3] 0.179 | [4] -0.037 | [5] -0.071 | [6] 0.044 | [7] 0.007 | [8] 0.025 | [9] 0.024 | [10] -0.058 | [11] -0.039 | [12] 0.058 | [13] 0.008 | [14] -0.031 | [15] -0.04 | [16] -0.095 | [17] -0.024 | [18] -0.042 | [19] -0.022 | [20] 0.065

PCGF2 (UniProt P35227)
Sequence of UniProt P35227 (P35227 whole entry, looked up): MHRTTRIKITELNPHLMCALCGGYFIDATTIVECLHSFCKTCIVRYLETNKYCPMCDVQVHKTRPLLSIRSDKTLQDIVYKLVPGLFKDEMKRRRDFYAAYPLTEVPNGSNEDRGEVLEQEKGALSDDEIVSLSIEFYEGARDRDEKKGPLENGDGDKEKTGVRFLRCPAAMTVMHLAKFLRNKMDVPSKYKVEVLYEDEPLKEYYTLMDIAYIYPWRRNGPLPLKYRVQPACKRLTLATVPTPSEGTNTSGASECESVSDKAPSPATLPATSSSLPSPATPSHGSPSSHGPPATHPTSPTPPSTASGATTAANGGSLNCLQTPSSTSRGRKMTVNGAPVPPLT
inactive: [1] 0.041 | [2] 0.01 | [3] 0.075 | [4] 0.087 | [5] 0.124 | [6] 0.121 | [7] 0.015 | [8] 0.15 | [9] -0.089 | [10] 0.021 | [11] 0.015 | [12] -0.035 | [13] -0.097 | [14] -0.235 | [15] -0.127 | [16] 0.028 | [17] 0.004 | [18] 0.081 | [19] 0.001 | [20] -0.001

PIP4P1 isoform 2 (UniProt Q86T03)
active: [2] -0.395 | [10] -0.353
inactive: [1] 0.021 | [3] -0.123 | [4] 0.086 | [5] -0.085 | [6] 0.107 | [7] 0.021 | [8] -0.048 | [9] -0.025 | [11] -0.044 | [12] 0.102 | [13] 0.031 | [14] -0.004 | [15] 0.051 | [16] -0.016 | [17] -0.158 | [18] 0.01 | [19] 0.112 | [20] -0.037

PRUNE1 (UniProt Q86TP1)
Sequence of UniProt Q86TP1 (Q86TP1 whole entry, looked up): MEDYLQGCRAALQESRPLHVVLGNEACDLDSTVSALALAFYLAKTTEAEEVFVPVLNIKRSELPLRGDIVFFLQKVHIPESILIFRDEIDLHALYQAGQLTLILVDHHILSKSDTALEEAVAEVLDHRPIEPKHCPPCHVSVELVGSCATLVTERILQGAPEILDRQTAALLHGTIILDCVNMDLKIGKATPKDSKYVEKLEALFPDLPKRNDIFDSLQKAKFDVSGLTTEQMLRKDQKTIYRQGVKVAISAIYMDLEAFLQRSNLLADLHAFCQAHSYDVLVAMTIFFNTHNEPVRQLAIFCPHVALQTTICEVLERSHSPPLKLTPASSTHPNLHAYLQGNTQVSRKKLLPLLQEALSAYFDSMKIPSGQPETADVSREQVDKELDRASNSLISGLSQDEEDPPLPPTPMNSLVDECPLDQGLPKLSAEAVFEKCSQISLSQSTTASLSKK
inactive: [1] -0.011 | [2] -0.064 | [3] -0.002 | [4] -0.026 | [5] -0.047 | [6] -0.071 | [7] 0.097 | [8] 0.056 | [9] 0.008 | [10] -0.018 | [11] -0.037 | [12] 0.045 | [13] -0.051 | [14] -0.054 | [15] -0.178 | [16] 0.082 | [17] -0.045 | [18] -0.045 | [19] -0.122 | [20] -0.056
